Source: PubChem (National Center for Advancing Translational Sciences (NCATS))
TSHR antag – Antagonists of the Thyroid Stimulating Hormone Receptor: HTS campaign | TSHR-expressing cells, TSH-stimulated cAMP HTRF, 2 h; hits give low values | AID 504810, 2011 | actives 0.2% (n = 330,000) | Thyrotropin receptor (Homo sapiens), P16473 | activity change, negative = inhibition, % at 11.5 µM;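 active means activity change below a set negative limit, meaning inhibition stronger than a set level, cut at about -70% in these data; inconclusive means activity change between two set negative limits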
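Freshly harvested TSHR cells receive pin-tooled compound, then EC80 TSH at 4nM final. After 2 hours at 37 deg C, antibody in lysis buffer and cAMP-d2 are added; 30 minutes at ambient temperature precede the HTRF read.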
Coupling enz – qHTS Assay for Inhibitors of Fructose-1,6-bisphosphate Aldolase from Giardia Lamblia: Coupling assay counterscreen. coupling enzyme system counterscreen, AmpLite Red fluorescence. activity change, negative = inhibition, % at 58.2 µM, hits read low. actives 0.67% (n = 290,000); in the data active means activity change below about -30%
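Compounds tested against the coupling enzymes alone at 57.5 uM final; readout was AmpLite Red fluorescence (525/598 nm) after 20 min at RT.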
TR SRC2 fluor cs – Total Fluorescence Counterscreen for Inhibitors of the Interaction of Thyroid Hormone Receptor and Steroid Receptor Coregulator 2; TRb/SRC2 Texas Red total fluorescence interference; Potency, µM (top dose mostly 106 µM); actives 0.29% (n = 280,000); AID 1479, 2009; active means well fitted curve in either direction with a large enough effect; inconclusive means small, poorly fitted or top-dose-only effect
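Human TRb ligand-binding domain at 0.6 uM with 20 nM Texas Red SRC2 peptide in Tris buffer containing 1 uM T3 and 5% DMSO, incubated with compound 5 h at ambient temperature. Total fluorescence (555/632 nm) calculated as parallel + 2 × perpendicular.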
TCR act – Activators of T cell receptors: qHTS campaign. primary human leukocytes, anti-CD3, IL-2 HTRF, 48 h. Potency, µM (series often up to 9.22 µM), hits mostly activators. 330,000 tested, under 10 active. AID 504894, 2011
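Primary human leukocytes receive a-CD3 beads and test compound and are incubated 48 hr. Secreted IL-2 is then assayed by HTRF, measuring 665nm acceptor emission after 320nm excitation of the europium donor.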
NPSR antagonist – qHTS Assay for Antagonists of the Neuropeptide S Receptor: cAMP Signal Transduction; CHO-NPSR cells, cAMP TR-FRET, antagonist mode; actives 1% (n = 220,000); Potency, µM (doses to about 38.3 µM), hits mostly inhibitors; further: nearly all actives have a fitted effect of over 50% in size
TRb-SRC2 inh – qHTS for Inhibitors of the Interaction of Thyroid Hormone Receptor and Steroid Receptor Coregulator 2 | Potency, µM (top dose mostly 106 µM), most hits filed as inhibitors | AID 1469, 2008 | actives 0.065% (n = 280,000) | TRbeta-SRC2 peptide binding, fluorescence polarization; receptor liganded with 1 µM T3; further: nearly all actives have a fitted effect of over 50% in size
Target sequence (P10828 whole entry, looked up): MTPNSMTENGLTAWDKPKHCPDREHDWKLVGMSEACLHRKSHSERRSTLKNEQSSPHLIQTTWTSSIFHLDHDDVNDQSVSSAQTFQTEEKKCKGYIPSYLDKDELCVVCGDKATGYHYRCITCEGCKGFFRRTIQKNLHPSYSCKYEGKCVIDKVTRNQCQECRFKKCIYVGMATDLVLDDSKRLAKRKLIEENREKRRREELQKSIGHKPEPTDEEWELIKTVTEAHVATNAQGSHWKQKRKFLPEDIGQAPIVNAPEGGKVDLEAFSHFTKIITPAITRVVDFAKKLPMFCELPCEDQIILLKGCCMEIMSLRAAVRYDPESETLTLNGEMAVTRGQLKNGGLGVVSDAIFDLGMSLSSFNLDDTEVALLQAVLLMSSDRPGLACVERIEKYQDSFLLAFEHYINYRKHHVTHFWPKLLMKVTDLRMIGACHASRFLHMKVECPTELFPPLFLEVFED
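Human TRb ligand-binding domain (0.6 uM) is mixed with 20 nM Texas Red SRC2 peptide and 1 uM T3; after compound addition and 5 hr at ambient temperature, polarization is measured and normalized to unbound and bound controls.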
Hits are given with their value; n = inactive; u = inconclusive; x = no result given; ! = a repeat was not active; [ ] = dose if it differs, or a comment. Sampled rows, rich in hits. Any-hit rate of the full collection: about 1%. Unless noted, the call rests on the fitted dose curve; in most records, active means well fitted curve in the direction sought with a large enough effect; inconclusive means small, poorly fitted or top-dose-only effect, or another doubt; inactive means no such curve, though single readings can be large; an effect the other way counts as inactive or inconclusive.

SMILES	TSHR antag	Coupling enz	TR SRC2 fluor cs	TCR act	NPSR antagonist	TRb-SRC2 inh
COc1ccc2nc(C)cc(Nc3ccc(Cl)c(Cl)c3)c2c1	x	x	n	x	x	n
CC(C)c1cnc2c(c1SCc1ccc([N+](=O)[O-])cc1)c(=O)n(C)c(=O)n2C	x	x	n	x	x	n
CCCCOc1ccc(CNC(=O)CCCN2C(=O)CSc3c2c(C)nn3-c2ccccc2)cc1	x	x	n	x	x	n
COCc1ccc(O)c2ncccc12	n	n	n	n	4µM	n
COc1ccccc1NS(=O)(=O)c1cc([N+](=O)[O-])ccc1N/N=C/c1c(C)[nH]c2ccccc12	n	n	n	n	n	n
O=C1C=CC(=O)c2c(O)c(Cl)c(Cl)c(O)c21	x	-90	u	x	x	n
CC(=O)N1CCC(O)(c2cccc(C(F)(F)F)c2)CC1	n	n	n	n	n	n
CC1=CC2=C(OC1N(C)C)c1cccc3cccc(c13)C2=O (configuration not stated)	n	n	n	n	u	40µM
CC[C@H](C)[C@H](NC(=O)[C@H](Cc1ccc(O)cc1)NC(=O)[C@H](Cc1cnc[nH]1)NC(=O)[C@H](CCCNC(=N)N)NC(=O)[C@H](CC(C)C)NC(=O)[C@H](C)NC(=O)[C@H](CO)NC(=O)[C@H](Cc1ccc(O)cc1)NC(=O)[C@H](Cc1ccc(O)cc1)NC(=O)[C@H](CCCNC(=N)N)NC(=O)[C@H](C)NC(=O)[C@H](CC(C)C)NC(=O)[C@H](CC(=O)O)NC(=O)[C@H](CCC(=O)O)NC(=O)[C@H](C)NC(=O)[C@@H]1CCCN1C(=O)[C@H](C)NC(=O)[C@H](CC(=O)O)NC(=O)[C@H](CCC(=O)O)NC(=O)CNC(=O)[C@@H]1CCCN1C(=O)[C@H](CC(N)=O)NC(=O)[C@H](CC(=O)O)NC(=O)[C@@H]1CCCN1C(=O)[C@H](CCCCN)NC(=O)[C@H](CO)NC(=O)[C@@H]1CCCN1C(=O)[C@@H](N)Cc1ccc(O)cc1)C(=O)N[C@@H](CC(N)=O)C(=O)N[C@@H](CC(C)C)C(=O)N[C@H](C(=O)N[C@H](C(=O)N[C@@H](CCCNC(=N)N)C(=O)N[C@@H](CCC(N)=O)C(=O)N[C@@H](CCCNC(=N)N)C(=O)N[C@@H](Cc1ccc(O)cc1)C(N)=O)[C@@H](C)O)[C@@H](C)CC	x	n	n	x	x	n
COc1ccc(NC(=O)c2ccco2)cc1NC(=O)c1ccc(OC(C)C)cc1	x	x	0.35µM[quencher]	x	x	n
O=c1/c(=C\c2cc([N+](=O)[O-])cc([N+](=O)[O-])c2O)sc2nc3ccccc3n12	n	-32	45µM[quencher]	n	n	n
c1ccc2oc(CCc3nc4ccccc4o3)nc2c1	n	n	n	n	n	n
Cc1ccc(SCC(=O)NCc2ccccc2)cc1	n	n	x	n	x	x
CCCN1C(=O)S/C(=C/c2ccc(N3CCOCC3)o2)C1=O	n	-48.2	n	n	n	n
Cn1nnnc1SCCCNCc1ccccc1OCc1ccc(F)cc1	x	x	u	x	x	n
CCCN(CCC)CCCNC(=O)c1sc2nc3n(c(=O)c2c1C)CCC3	x	x	n	x	x	n
S=C(Nc1ccc(Cl)cc1)Nc1cccc2cnccc12	n	-48	n	n	n	n
COc1ccc(NC(=O)NC(C)c2c(-n3cccc3)sc3c2CCN(C)C3)c(OC)c1 (configuration not stated)	x	x	u	x	x	n
O=C1CCCC(O)=C1N=Nc1c(Cl)cc(Cl)cc1Cl	n	n	44.7µM[fluorescent]	n	n	28.2µM
Cc1ccc(C(=O)C2=C(O)C(=O)N(c3ncccn3)C2c2ccc(F)cc2)o1 (configuration not stated)	n	n	n	n	n	n
COc1cccc(C2CC(=O)N3CN(c4ccccc4F)CSC3=C2C#N)c1 (configuration not stated)	n	n	n	n	n	n
COc1ccc(C=C2c3ccccc3C(=O)c3ccccc32)cc1O	x	n	n	x	x	n
O=C(CCC1N=C2c3ccccc3N=C(SCc3ccc(F)cc3)N2C1=O)NCCc1ccccc1 (configuration not stated)	x	x	n	x	x	n
Cc1cc(C)c(S(=O)(=O)/N=C2/C=C(SCC(=O)O)C(=O)c3ccccc32)cc1C	n	-46	n	x	n	u
CCCCCCCCCCCCCCCC[n+]1cccc2ccccc21	n	n	n	n	u	45µM
SMILES	TSHR antag	Coupling enz	TR SRC2 fluor cs	TCR act	NPSR antagonist	TRb-SRC2 inh
COc1ncnc2c1NC1=C(S2)C(=NCCC(=O)O)CC(C)(C)C1	n	-48	n	n	n	n
Cc1ccccc1NC(=O)CSc1ccc(-c2cccs2)nn1	x	x	n	x	x	n
O=C1/C(=C/c2ccco2)Oc2c1ccc(O)c2CN1CCCCC1	n	n	n	n	n	n
CCc1cnc2c(c1SCC(=O)c1ccc(OC)cc1)c(=O)n(C)c(=O)n2C	x	x	n	x	x	n
COc1ccc(-c2cnnn2-c2ccc(NC(=O)c3ccc(S(=O)(=O)N4CCCCC4)cc3)cc2)cc1OC	n	n	n	n	3.16µM	n
C/C(Cn1nnc([N+](=O)[O-])n1)=N\NC(=O)c1ccccc1Cl	n	-40	n	n	n	n
CCOC(=O)C1CCC(CN(Cc2c(Cl)cccc2Cl)S(=O)(=O)c2ccc(F)c(C)c2)CC1 (configuration not stated)	x	x	n	x	x	n
Cc1cc(C)c(S(=O)(=O)N2CCC(N3CCN(Cc4ccc(F)cc4)C(=O)C3=O)CC2)c(C)c1	x	x	n	x	x	n
COc1ccc(OC)c2[nH]c(=O)c(CCNS(=O)(=O)c3ccc(C)cc3)cc12	n	-30	n	n	n	n
O=c1cc(-c2c(F)c(F)c(F)c(F)c2F)oc2c(F)c(F)c(F)c(F)c12	-76	n	n	x	3.2µM	n
O=C1C=CC(=O)c2c(O)c(CO)c(CO)c(O)c21	x	x	x	n	x	x
O=P(CCCCCCCCCP(=O)(c1ccccc1)c1ccccc1)(c1ccccc1)c1ccccc1	n	n	n	n	13µM	n
Cc1ccc(-n2c3nc(=O)[nH]c(=O)c-3cc3cc([N+](=O)[O-])ccc32)cc1	n	-34	n	n	n	n
S=c1[nH]c2cc3ccccc3cc2[nH]1	n	-53!	n	n	n	n
Cc1cccc(CC(=O)NCC(=O)NCc2cc(=O)n(C)c(=O)n2C)c1	-89.9	n	x	n	x	x
O=C(O)CCCCCNc1ccc2nsnc2c1[N+](=O)[O-]	n	n	35µM[quencher]	n	n	n
O=S(=O)(Nc1ccc(-c2ccc(N3CCCC3)nn2)cc1)c1cccc(C(F)(F)F)c1	x	x	708µM[quencher]	x	x	n
O=C(CCc1ccc(S(=O)(=O)N2CCOCC2)cc1)N/N=C/c1ccc(O)c(O)c1O	n	-31	n	n	n	n
Cc1ccccc1CNC(=O)c1cccc(NC(=O)N2CCSc3ncccc32)c1	x	x	n	x	x	n
C=CCN=c1scc(-c2ccco2)n1/N=C/c1ccc(O)c(O)c1O	n	-35	n	n	n	n
N#CC(C#N)=c1ccc2c(c1)N1C3=C(CCCC3)CC3CCCCC31N=2 (configuration not stated)	n	n	n	n	13µM	n
CN(C)/C=C1\C(=O)ON=C1c1ccccc1	n	n	n	n	n	n
COc1cc(NC(=O)C(C)C)ccc1NC(=O)c1ccco1	-93	n	n	n	n[7.67 µM]	n
CSc1nc2ccc(NS(=O)(=O)c3cccc(Cl)c3Cl)cc2s1	n	n	1.1µM[quencher]	n	n	n
O=C(CSc1nnc(-c2ccccc2)o1)c1ccc2c(c1)OCCO2	n	n	n	n	n[7.67 µM]	n
SMILES	TSHR antag	Coupling enz	TR SRC2 fluor cs	TCR act	NPSR antagonist	TRb-SRC2 inh
COc1ccccc1CNS(=O)(=O)c1ccc2c(c1)CC(C)N2C(=O)C1CCC1 (configuration not stated)	n	n	22.4µM[quencher]	n	x	n
O=c1cc(-c2c(F)c(F)c(F)c(F)c2F)oc2ccccc12	n	n	n	n	u	n
NS(=O)(=O)c1ccc(Oc2ccc(S(N)(=O)=O)cc2)cc1	n	n	n	x	n	n
OCCCCNc1cccc2ccccc12	n	-40.6	n	n	n	n
COc1cccc(CNC(=O)c2ccc(CSc3nc4ccncc4n3Cc3cccc(C)c3)cc2)c1	x	x	n	x	x	n
O=c1c(-c2ccc3c(c2)OCCO3)coc2cc(O)cc(O)c12	n	n	n	n	u	n
